Screens: PubChem, National Center for Advancing Translational Sciences (NCATS)
Compounds with a hit are over-represented: about 7.3% of the library has one in this group of screens.
p53 reactivator – restores transcriptional activity of mutant p53 | H1299 p53-A138V BP100-luciferase reporter, luminescence, 24 h | Potency, µM (series often up to 92.2 µM), without a hit: top-dose activity change, positive = activation, actives largely listed as activators | hit rate 0.063% among 320,000 | AID 504706; further: % of control where 0% means no effect; nearly all actives have a fitted effect of over 45% in size
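H1299 (p53-null), stable ts p53-A138V + BP100-Luc; 1000 cells/well, Opti-MEM/10% FBS; cpd 4 pt, 1:5; 24 h, 37 deg C, 5% CO2; detection reagent 10 min RT; luminescence.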
FLuc counter – counter-screen for miR-21 project: firefly luciferase inhibitors or activators; P08659; purified FLuc, Km substrates, luminescence inhibition; Potency, µM (top dose mostly 57.5 µM), for the others: top-dose activity change, negative = inhibition, hits mostly inhibitors; hit rate 6.9% among 360,000;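 further: plate controls were vehicle for no effect and reference inhibitor for full effect; nearly all actives have a fitted effect of over 55% in size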
Target sequence (P08659 whole entry, looked up): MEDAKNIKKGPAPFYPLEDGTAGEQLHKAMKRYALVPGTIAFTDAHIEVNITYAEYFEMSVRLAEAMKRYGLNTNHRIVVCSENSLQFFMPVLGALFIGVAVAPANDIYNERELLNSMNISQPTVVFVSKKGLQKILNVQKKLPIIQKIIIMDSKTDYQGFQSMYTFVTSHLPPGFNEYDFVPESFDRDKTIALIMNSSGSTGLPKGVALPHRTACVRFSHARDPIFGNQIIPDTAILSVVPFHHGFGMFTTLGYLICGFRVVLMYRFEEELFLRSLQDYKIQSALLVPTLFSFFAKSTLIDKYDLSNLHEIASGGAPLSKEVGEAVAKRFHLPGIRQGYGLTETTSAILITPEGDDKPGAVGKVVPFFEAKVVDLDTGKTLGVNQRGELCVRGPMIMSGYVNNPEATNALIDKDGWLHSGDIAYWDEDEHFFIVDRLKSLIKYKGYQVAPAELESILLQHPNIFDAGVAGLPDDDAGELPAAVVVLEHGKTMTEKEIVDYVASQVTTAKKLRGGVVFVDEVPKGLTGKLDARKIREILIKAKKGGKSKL
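Purified P. pyralis luciferase (10nM final) with 10uM D-luciferin and 10uM ATP (Km levels) in 50mM Tris acetate pH 7.5, 10mM Mg acetate, 0.01% Tween-20, 0.05% BSA; qHTS 6-point titration, ~60 µM downward; luminescence read.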
Rab9 promoter act – Rab9 promoter activation | Huh7 Rab9 promoter-luciferase reporter, luminescence, 24 h | Potency, µM (titrated, usually from 9.22 µM), without a hit: at the highest dose activation, negative = inhibition, most hits filed as activators | hit rate 2.8% among 320,000 | AID 485297; further: % of control where 0% means no effect; nearly all actives have a fitted effect of over 60% in size
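Cells were plated at 1500 per well in reduced-serum medium with 10% FBS and left 2 h. Compound in DMSO was then added for 24 h at 37 °C. Reporter signal was read by luminescence after 10 min with luciferase detection reagent.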
SMN2 splice up – increases expression of the SMN2 splice variant | HEK293 SMN2-luciferase splicing reporter, luminescence, 30-36 h | Potency, µM (titrated, usually from 46.1 µM), inactives show top-dose activity change, positive = activation, usual class: activators | hit rate 2.8% among 210,000; further: % of control where 0% means no effect; nearly all actives have a fitted effect of over 55% in size
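HEK293 cells carry an SMN2 minigene-luciferase reporter in which exon 7 inclusion puts luciferase in frame. Cells were seeded at 2000 cells/well, attached for 10-12 hours, then exposed to compounds for 30-36 hours at 37C before ONE-Glo luminescence.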
NPC1 promoter act – activators of NPC1 promoter; Huh7 NPC1 promoter luciferase reporter, 24 h; Potency, µM (top dose mostly 9.22 µM), for inactives: top-dose activation, actives largely listed as activators; hit rate 2.4% among 320,000; further: % of control where 0% means no effect; nearly all actives have a fitted effect of over 60% in size
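Luminescence read-out of NPC1 promoter-driven luciferase in stably transfected Huh7 cells; compounds delivered in DMSO and left 24 h at 37C, 5% CO2, qHTS titration format.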
ELG1 genotoxic – induces genotoxicity in HEK293T cells with luciferase-tagged ELG1; hit rate 1.3% among 330,000; HEK293T ELG1-luciferase reporter, luminescence, 16 h; Potency, µM (titrated, usually from 46 µM), inactives show at the highest dose activity change, positive = activation, usual class: activators; further: % of control where 0% means no effect; nearly all actives have a fitted effect of over 60% in size
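DMSO vehicle served as control against compound-treated ELG1-luciferase HEK293T cells; exposure lasted 16 hr at 37 °C and 5% CO2, followed by ONE-Glo luminescence detection after 30 min.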
* hit, by the source's call; [ ] = remark or other dose. The call rests on the fitted dose curve; in most records, active means well fitted curve in the direction sought with a large enough effect; inconclusive means small, poorly fitted or top-dose-only effect, or another doubt; inactive means no such curve, though single readings can be large; an effect the other way counts as inactive or inconclusive. Potency means the concentration at half of the fitted maximal effect.

What do the screens show for `O=C(CNC(=O)c1ccco1)N/N=C/c1cccs1`?
p53 reactivator: 3%; FLuc counter: inconclusive; Rab9 promoter act: -8%; NPC1 promoter act: -1%; ELG1 genotoxic: -1%

How did COc1ccc(OCCSc2nnnn2C2CCCCC2)cc1 do in these assays?
p53 reactivator: 11%; FLuc counter: inconclusive; Rab9 promoter act: 19%; SMN2 splice up: 18%; NPC1 promoter act: 1%; ELG1 genotoxic: 19%

Results for CNC(=O)c1cc2c(ccc3ccccc32)o1 ?
p53 reactivator: -2%; FLuc counter: 19µM*; Rab9 promoter act: inconclusive; SMN2 splice up: 29%; NPC1 promoter act: inconclusive; ELG1 genotoxic: inconclusive

How did Oc1ccc(Br)cc1-c1cc(-c2ccc(Cl)cc2)n[nH]1 do in these assays?
p53 reactivator: 16%; FLuc counter: inconclusive; Rab9 promoter act: -1%; SMN2 splice up: inconclusive; NPC1 promoter act: -3%; ELG1 genotoxic: inconclusive

Results for O=C(/C=C\c1cn(-c2ccccc2)nc1-c1ccccc1)Nc1nccs1 ?
p53 reactivator: 4%; FLuc counter: inconclusive; Rab9 promoter act: -1%; SMN2 splice up: 2%; NPC1 promoter act: 11%; ELG1 genotoxic: 9%

Results for COc1ccc(Oc2ncc3ncc(=O)n(Cc4cccc(OC)c4)c3n2)cc1 ?
SMN2 splice up: -17%

Results for C#CCN1C(=O)S/C(=C/c2cc(C)n(CC)c2C)C1=O ?
p53 reactivator: inconclusive; FLuc counter: 2.1µM*; Rab9 promoter act: 1.6µM*; NPC1 promoter act: 2.8µM*; ELG1 genotoxic: inconclusive

What do the screens show for `O=C(Cc1cccs1)NCc1ccc(Cl)cc1Cl`?
FLuc counter: 15µM*; Rab9 promoter act: 2.8µM*; NPC1 promoter act: 3.2µM*; ELG1 genotoxic: inconclusive

How did O=C(c1cc(C(F)(F)F)cc(C(F)(F)F)c1)N1CCC2(CCN(Cc3nccs3)CC2)CC1 do in these assays?
SMN2 splice up: -20%

What do the screens show for `Cc1ccc(/C=C/c2nc3ccccc3[nH]2)o1`?
p53 reactivator: 22%; FLuc counter: 0.85µM*; Rab9 promoter act: 0.45µM*; SMN2 splice up: 4µM*; NPC1 promoter act: 0.71µM*; ELG1 genotoxic: inconclusive

How did N#C/C(=C\c1ccc(-c2ccc(Br)cc2)o1)C(=O)Nc1ccccc1O do in these assays?
FLuc counter: -2%; SMN2 splice up: -2%

How did O=C(Nc1ccc(N2CCCCC2)cc1)c1ccc(F)cc1F do in these assays?
p53 reactivator: 6%; FLuc counter: 1.3µM*; Rab9 promoter act: 0.35µM*; NPC1 promoter act: 0.32µM*; ELG1 genotoxic: inconclusive

What do the screens show for `O=C(/C=C/c1ccccc1)/C=C/c1ccccc1`?
p53 reactivator: -23%; FLuc counter: 3.4µM*; Rab9 promoter act: 10%; SMN2 splice up: -90%; NPC1 promoter act: 1%; ELG1 genotoxic: -16%

Results for COc1cccc(NC(=O)C2CCCN(S(=O)(=O)c3ccc4[nH]c(=O)ccc4c3)C2)c1 (stereo unspecified) ?
FLuc counter: 1%

How did c1ccc(C(c2ccccc2)N2CCC3(CCNCC3)CC2)cc1 do in these assays?
SMN2 splice up: -4%

How did COc1ccc(/C=C/c2ccc3cccc(O)c3n2)cc1Br do in these assays?
p53 reactivator: inconclusive; FLuc counter: 6µM*; Rab9 promoter act: 16%; NPC1 promoter act: inconclusive; ELG1 genotoxic: inconclusive

What do the screens show for `COc1ccc(C2CCCN2C(=S)Nc2ccc(C)cc2Cl)cc1OC` (stereo unspecified)?
p53 reactivator: 4%; FLuc counter: -6%; Rab9 promoter act: -3%; SMN2 splice up: -85%; NPC1 promoter act: 2%; ELG1 genotoxic: 1%

How did COc1cc(NS(C)(=O)=O)ccc1Cc1c2ccccc2nc2ccccc12 do in these assays?
SMN2 splice up: -67%

Results for O=C(OCc1cc(=O)n2cc(Br)ccc2n1)C1COc2ccccc2O1 (stereo unspecified) ?
p53 reactivator: -11%; FLuc counter: 0%; Rab9 promoter act: -2%; SMN2 splice up: 3%; NPC1 promoter act: 0%; ELG1 genotoxic: 2%

How did Cc1c(C(=O)Oc2cc(N)n(S(C)(=O)=O)n2)cccc1[N+](=O)[O-] do in these assays?
p53 reactivator: -2%; FLuc counter: 21µM*; Rab9 promoter act: 3%; SMN2 splice up: 0%; NPC1 promoter act: 1%; ELG1 genotoxic: 0%

How did CCCCCOc1ccc(C(=O)CCC(=O)NC(C)c2ccc(S(N)(=O)=O)cc2)cc1 (stereo unspecified) do in these assays?
p53 reactivator: 32%; ELG1 genotoxic: -2%

Results for Cc1ccc(NC(=O)c2ccc3c(=O)n4c(nc3c2)CCC4)cc1F ?
p53 reactivator: inconclusive; Rab9 promoter act: 2.5µM*; NPC1 promoter act: 3.2µM*; ELG1 genotoxic: inconclusive

How did COc1ccccc1-c1nc2c(c(SCC(=O)Nc3ccc(C)c(C)c3)n1)Cc1c(CO)cnc(C)c1O2 do in these assays?
FLuc counter: -11%

Results for CCN(CC)c1ccc(/C=C(/C#N)C(=O)NCc2ccccc2)o1 ?
p53 reactivator: 27%; FLuc counter: 24µM*; Rab9 promoter act: inconclusive; NPC1 promoter act: 23%; ELG1 genotoxic: 15%

Results for COc1ccc(F)cc1S(=O)(=O)Nc1cc2c3c(c1)CC(=O)N3CCC2 ?
p53 reactivator: -1%; FLuc counter: -1%; Rab9 promoter act: 0%; NPC1 promoter act: -1%; ELG1 genotoxic: inconclusive

Results for Cc1ccccc1C(=O)N1CCc2cc(-c3nc(NC(=O)Cc4ccc5c(c4)OCO5)sc3C)ccc21 ?
p53 reactivator: -2%; FLuc counter: 2%; Rab9 promoter act: -20%; SMN2 splice up: -64%; NPC1 promoter act: -23%; ELG1 genotoxic: 0%

How did O=C(O)c1cccc(COc2ccc(CO)cc2Cl)c1 do in these assays?
p53 reactivator: -23%; FLuc counter: 0.021µM*; Rab9 promoter act: 1.3µM*; SMN2 splice up: 0.04µM*; NPC1 promoter act: 1.3µM*; ELG1 genotoxic: inconclusive

How did Cc1ccc(C)c(Cn2c(=O)n(CCCCCC(=O)NCc3ccc4c(c3)OCO4)c(=O)c3sccc32)c1 do in these assays?
FLuc counter: -16%; SMN2 splice up: 7%

How did CC(=O)Cc1nsc(NC(=O)c2ccc(-c3cccc(Cl)c3)o2)n1 do in these assays?
p53 reactivator: -2%; FLuc counter: 11µM*; Rab9 promoter act: 0%; SMN2 splice up: 20%; NPC1 promoter act: 2%; ELG1 genotoxic: -2%
